Laboratory results published in PubChem BioAssay AID686940 (The Scripps Research Institute Molecular Screening Center, 2013).
About 2,600 (0.7%) of roughly 370,000 compounds were called active. Many of the other results were omitted from the sample, so actives are more common in it than they were. Unmarked numbers belong to inactive results.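 The calls were made as follows: active = inhibition above a per-plate cutoff, mean inhibition of test wells between control levels plus 3 SD (cut at about 38% in these data); inactive = the rest.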

Target: COUP transcription factor 2 (Homo sapiens) (UniProt P24468)
Sequence (P24468 whole entry, looked up): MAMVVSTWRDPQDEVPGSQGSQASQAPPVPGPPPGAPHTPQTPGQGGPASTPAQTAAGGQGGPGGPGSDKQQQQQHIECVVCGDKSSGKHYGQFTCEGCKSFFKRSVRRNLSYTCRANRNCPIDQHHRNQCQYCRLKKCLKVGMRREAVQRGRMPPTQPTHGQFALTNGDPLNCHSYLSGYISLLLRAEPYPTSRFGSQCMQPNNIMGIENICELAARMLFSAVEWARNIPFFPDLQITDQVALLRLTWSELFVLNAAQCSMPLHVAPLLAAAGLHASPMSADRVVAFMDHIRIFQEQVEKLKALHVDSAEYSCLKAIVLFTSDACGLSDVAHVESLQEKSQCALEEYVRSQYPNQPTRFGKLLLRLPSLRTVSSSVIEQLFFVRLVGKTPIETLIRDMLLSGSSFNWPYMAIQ
Assay: NR2F2 transcriptional activity inhibitors, primary screen, cell-based, luciferase reporter, HEK293T, luminescence (AID 686940);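 also: cells cotransfected with COUP-TFII expression vector driving the NGFI-A reporter; 0% = median of COUP-TF2 test wells and 100% = reporter-only cells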
Conditions: HEK293T NGFI-A luciferase reporter, at 8.6 µM, stronger effect = higher value

**Q.** How did the inhibition turn out when `CCOc1ccc(-c2cc(C)[n+](CCN(CC)CC)c(-c3ccc(OCC)cc3)c2)cc1` was run?
**A.** 65.8% (active)

**Q.** With `Cc1ccc(P(=S)(c2ccc(C)o2)N2CCOCC2)o1` as the molecule, how does the inhibition read?
**A.** -6.39%

**Q.** `CCC(C)NC1(c2ccccc2)CCCCC1` (stereo not given) was tested. Which inhibition did it give?
**A.** 6.15%

**Q.** Which inhibition does the source give for `CC(=C1C(=O)c2ccccc2C1=O)N1CCN(CCN=Cc2c(O)n(C)c(=O)n(C)c2=O)CC1` here?
**A.** 13.2%

**Q.** With `COc1ccc2c(c1)[C@@]13CCCCC1[C@@H](C2)NCC3` (stereo not given in full) as the molecule, how does the inhibition read?
**A.** -12.9%

**Q.** Which inhibition does the source give for `CCC/C(=N\O)c1c[nH]c2ccccc12` here?
**A.** -11.3%

**Q.** With `Cc1cccc(NC(=O)OC2CN3CCC2CC3)c1` (stereo not given) as the molecule, how does the inhibition read?
**A.** -3.61%

**Q.** `CO[C@H]([C@H](C)/C=C/N(C)C=O)[C@@H](C)C(=O)CC[C@H](C)[C@H](O)[C@H](C)[C@H]1OC(=O)/C=C/C(C)=C/[C@H](O)[C@H](OC)C[C@@H]2C=CC[C@@H](C[C@H](OC)[C@@]3(CO3)[C@@H](OC)C[C@@H](OC)[C@@H]1C)O2` was tested. Which inhibition did it give?
**A.** -21.1%

**Q.** With `COc1cc(OC)cc(C(=O)NCCN2CCC3(CC2)C(=O)NCN3c2ccccc2)c1` as the molecule, how does the inhibition read?
**A.** 0.55%

**Q.** `CC(C)Oc1cccc(C(=O)C2CCCN(C3CCOCC3)C2)c1` (stereo not given) was tested. Which inhibition did it give?
**A.** -4.53%

**Q.** `CS(=O)(=O)N1CCC2CCNC2C1` (stereo not given) was tested. Which inhibition did it give?
**A.** 8.62%

**Q.** How did the inhibition turn out when `CC1=CC(=Cc2sc3ccccc3[n+]2C)C=C(C)O1` was run?
**A.** 71.6% (active)

**Q.** Which inhibition does the source give for `CCC(C)(O)C(=O)OC1C(=O)OC2CC3C(C)=CC(=O)C(O)C3(C)C3C4(O)OCC23C1C(C)C4O` (stereo not given) here?
**A.** 89.2% (active)

**Q.** `NCCc1ccc(S(=O)(=O)F)cc1` was tested. Which inhibition did it give?
**A.** 18.9%

**Q.** For `CC(=NC1CCN(Cc2ccccc2)CC1)c1c(O)n(C)c(=O)n(C)c1=O`, which inhibition is on record?
**A.** -7.27%

**Q.** How did the inhibition turn out when `O=S(=O)(c1ccccc1)N1CCC2CCNC2C1` (stereo not given) was run?
**A.** 12.5%

**Q.** With `c1ccc(C(CN2CCCCC2)c2ccccc2)cc1` as the molecule, how does the inhibition read?
**A.** 5.82%

**Q.** `Brc1ccc2c(c1)CNCc1cnnn1-2` was tested. Which inhibition did it give?
**A.** -8.52%

**Q.** Which inhibition does the source give for `COP(=O)(Sc1ccccc1)C(Cc1ccccc1)NC(=O)OCc1ccccc1` (stereo not given) here?
**A.** -13.2%

**Q.** For `CCN(CC)C(=O)[C@@H]1C=C2c3cccc4[nH]c(Br)c(c34)C[C@H]2N(C)C1`, which inhibition is on record?
**A.** 14.9%

**Q.** For `Clc1ccc([C@@H]2CC3CCC2N3)cn1` (stereo not given in full), which inhibition is on record?
**A.** -1.27%

**Q.** With `Cc1ccccc1CCC[C@@H](CC1CCCCC1)CN(C)C(=O)Oc1ccccc1` as the molecule, how does the inhibition read?
**A.** 0.63%

**Q.** For `C[C@]12CC[C@H](O)C[C@H]1CC[C@@H]1C2CC[C@]2(C)[C@@H](C3=CC(=O)OC3)[C@@H](O)C[C@]12O` (stereo not given in full), which inhibition is on record?
**A.** 44.1% (active)

**Q.** Which inhibition does the source give for `CCCCCCCCCCCCn1ccc(=N)cc1` here?
**A.** 81.1% (active)

**Q.** With `COC1C(O)C(C)OC(OC2CCC3(C=O)C(CCC4C3CCC3(C)C(C5=CC(=O)OC5)CCC43O)C2)C1O` (stereo not given) as the molecule, how does the inhibition read?
**A.** 78.5% (active)

**Q.** How did the inhibition turn out when `O=C(NCC1=C(c2ccc3ccccc3c2)C[C@@H]2CC[C@H]1N2Cc1ccco1)c1cccs1` was run?
**A.** -9.66%

**Q.** `O=C(C1CC(=O)N(C2CCCC2)C1)N1CCC2(CC1)OCCO2` (stereo not given) was tested. Which inhibition did it give?
**A.** -6.43%

**Q.** With `COC(=O)C1=C(c2ccc(-c3ccccc3)c(F)c2)C[C@@H]2CC[C@H]1N2C(=O)NCc1ccc(F)cc1` as the molecule, how does the inhibition read?
**A.** 9.38%

**Q.** For `O=c1c2ccccc2nc(CBr)n1-c1ccc(Cl)cc1`, which inhibition is on record?
**A.** 6.6%

**Q.** For `Cc1cc(N2CCNC[C@@H]2C)ccc1N1CC[C@H](O)C1`, which inhibition is on record?
**A.** 14.6%
